# Most compounds without a hit are left out; they make up all but 12% or so of the library.
# Pf growth 96h = P. falciparum growth inhibition at 96 hour, primary screen for plastid delayed-death inhibitors; Potency, µM (highest dose often 28.7 µM), for the others: top-dose activity change, negative = inhibition, hits mostly inhibitors; AID 504834; P. falciparum luciferase reporter growth, 96 h; 6.9% of 320,000 active; note: % is set by controls: 0 for no effect and ±100 for the full control effect
#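 Erythrocytes infected with luciferase-expressing P. falciparum were dispensed at 2% hematocrit and 0.05% parasitemia (final), then incubated with compounds 96 hours at 37 C in 5% CO2. Luminescence after detection reagent addition reported growth.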
# Sm TGR inh = S. mansoni TGR enzyme inhibition; Q962Y6; Potency, µM (top dose mostly 114 µM), without a hit: top-dose activity change, negative = inhibition, actives largely listed as inhibitors; purified TGR, DTNB reduction, TNB absorbance 405 nm; 3% of 360,000 active; note: % is set by controls: 0 for no effect and ±100 for the full control effect; nearly all actives have a fitted effect of over 60% in size
#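 Kinetic colorimetric format: TGR-catalysed, NADPH-driven DTNB reduction monitored via TNB absorbance. Enzyme dispensed at 20 nM; compound exposure 15 min at room temperature before reaction start.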
# SARS PLpro yeast = inhibitors of SARS-CoV papain-like protease in yeast | 0.19% of 330,000 active | AID 485353 | Potency, µM (top dose mostly 32.9 µM), inactives show top-dose activity, positive = growth rescue, hits mostly activators | S. cerevisiae expressing SARS-CoV PLpro, growth rescue; calls by dose curve; note: 0% is about no effect; nearly all actives have a fitted effect of over 55% in size
# AmpC no deterg = AmpC beta-lactamase inhibition without detergent; P00811; AmpC nitrocefin hydrolysis, absorbance 480 nm, 0.0001% Triton; Potency, µM (series often up to 57.1 µM), for inactives: at the highest dose activity change, negative = inhibition, actives largely listed as inhibitors; 0.52% of 330,000 active;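 note: plate controls were no compound for no effect and no enzyme for full effect; nearly all actives have a fitted effect of over 20% in size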
# Target sequence (P00811 whole entry, looked up): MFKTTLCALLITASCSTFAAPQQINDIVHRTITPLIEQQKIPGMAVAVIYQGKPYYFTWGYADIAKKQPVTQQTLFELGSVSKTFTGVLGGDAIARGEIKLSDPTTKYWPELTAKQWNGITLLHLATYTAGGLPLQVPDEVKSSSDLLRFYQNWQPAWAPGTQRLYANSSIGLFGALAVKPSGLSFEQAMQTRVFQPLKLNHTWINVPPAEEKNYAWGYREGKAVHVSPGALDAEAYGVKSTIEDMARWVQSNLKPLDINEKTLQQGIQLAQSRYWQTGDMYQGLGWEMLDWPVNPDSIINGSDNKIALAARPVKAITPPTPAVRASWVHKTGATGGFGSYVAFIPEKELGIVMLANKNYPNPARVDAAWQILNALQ
#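 20 mM phosphate pH 7.0 + 0.01% (detergent screen) or 0.0001% Triton X-100; 5.3 nM AmpC reagent; cpd preinc 15 min RT; nitrocefin (800 uM stock) to start; A480 q20 s × 4 min; Activity was normalised to no-enzyme and no-compound control wells.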
# Pf growth 48h = inhibits P. falciparum growth in the first generation, 48 h; 5.9% of 310,000 active; Potency, µM (series often up to 28.7 µM), without a hit: at the top dose activity change, negative = inhibition, actives largely listed as inhibitors; P. falciparum luciferase growth in erythrocytes, 48 h; AID 504832; note: % is set by controls: 0 for no effect and ±100 for the full control effect
#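 In quantitative HTS format, infected erythrocytes bearing luciferase-reporter parasites were treated for a single generation at 37 C. Luminescence after adding detection reagent served as the growth measure.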
# AmpC inh detg = AmpC beta-lactamase inhibition with detergent present. P00811. AmpC hydrolysis of nitrocefin, absorbance 480 nm, 0.01% Triton. Potency, µM (titrated, usually from 114 µM), inactives show top-dose activity change, negative = inhibition, usual class: inhibitors. 0.041% of 370,000 active;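 note: 0% = no-compound wells and -100% = no-enzyme wells; nearly all actives have a fitted effect of over 25% in size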
#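 20 mM phosphate pH 7.0 + 0.01% (detergent screen) or 0.0001% Triton X-100; 5.3 nM AmpC reagent; cpd preinc 15 min RT; nitrocefin (800 uM stock) to start; A480 q20 s × 4 min; Activity was normalised to no-enzyme and no-compound control wells.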
# * marks the source's active call; other numbers are inactive results; ? = inconclusive; / = no result given; [ ] = dose if it differs, or a comment. Unless noted, calls come from the whole dose curve; as a rule, active = well fitted curve in the direction sought with a large enough effect; inconclusive = small, poorly fitted or top-dose-only effect, or another doubt; inactive = no such curve, though single readings can be large; an effect the other way counts as inactive or inconclusive. Potency is the fitted concentration of half-maximal effect.
SMILES,Pf growth 96h,Sm TGR inh,SARS PLpro yeast,AmpC no deterg,Pf growth 48h,AmpC inh detg
C=CCn1c(O)c(N=NC(=O)CNC(=O)/C=C/c2ccc(OC)cc2)c2ccccc21,38.7%,12.9%,-1.3%,-39.3%,24.7%,2.6%
COCCn1nnnc1C(c1ccc2ncccc2c1)N1CCN(c2ccccc2F)CC1 (stereo not drawn),?,1.1%,-1.6%,60.3%,-10.7%,-4.1%
O=c1[nH]c(C2CCN(S(=O)(=O)c3ccc(S(=O)(=O)NC4CC4)cc3)CC2)nc2c1nnn2Cc1cccc(F)c1,?,17.3%,0.5%,-14.1%,9.28µM*,2.1%
COc1nc(SC)nc(Cl)c1Cc1ccc(OC(C)C)cc1,1.04µM*,-1.6%,-10.2%,-16.4%,-16.2%,-2.7%
COc1ccccc1NC(=O)c1ccc2nc(C)c(C)nc2c1,0.0%,0.0%,-0.6%,-8.3%,16.5%,1.9%
Cc1oc(-c2cccs2)nc1CS(=O)CC(=O)NCCc1ccccc1 (stereo not drawn),?,10µM*,11.8%,-10.4%,/,-22.0%
C=CCn1cc(CN2CCC(C(=O)Nc3cccc(-c4cccc(F)c4)c3)CC2)c(C)n1,?,5.4%,5.6%,127.5%,14.7µM*,1.4%
Cc1cc(C)c2ccc3c(C)c(C)n(C)c3c2n1,13.1%,2.9%,-3.4%,-14.4%,-19.6%,3.6%
COc1ccc([N+](=O)[O-])cc1N(CC1CO1)S(=O)(=O)c1ccc(C)cc1 (stereo not drawn),19.6%,-27.8%[57.1 µM],-0.7%,2.9%,-5.9%,2.6%
COc1ccc(OC)c(NC(=O)CCn2ccnc2)c1,?,0.3%,-1.6%,0.0%,14.1%,-0.6%
Cc1ccn2c(NC3CCCCC3)c(-c3cccc(SC4CCCCC4)c3)nc2c1,/,/,-5.6%,-3.2%,/,/
Cc1ccn2cc(C34CC5CC(CC(C5)C3)C4)nc2c1,?,3.9%,-0.7%,-18.5%,20.3%,5.7%
Cc1ccc(OCC(=O)NCC2(N(C)C)CCCCC2)cc1C,/,-0.8%,/,/,/,-4.9%
C/C(=N\NC(=O)C1(C)CC1(Br)Br)c1cccc(NC(=O)c2ccc(C)o2)c1 (stereo not drawn),-21.2%,1.1%,-7.7%,-1.0%,?,-5.6%
COc1ccc(NC(C)=O)cc1NC(=O)CSc1nc2ncccc2[nH]1,51.1%,8.0%,-2.1%,-14.3%,36.8%,-1.8%
COc1ccc(OC)c(NC(=O)c2c(NCc3cccs3)sc3c2CCCCC3)c1,/,39.8µM*,/,/,/,0.2%
O=C1CN(C(=O)COc2ccc(Br)cc2F)c2ccccc2N1,8.28µM*,-9.9%,19.7%,-6.2%,5.86µM*,-4.8%
COc1ccc(-c2c[n+]3c(n2-c2ccccc2)SCC3)cc1OC,?,-14.5%,0.1%,-14.0%[11.4 µM],1.31µM*,-7.9%
CCc1nnc(NC(=O)c2cccc(C(=O)Nc3nnc(CC)s3)n2)s1,9.28µM*,-4.7%,-30.8%,-33.5%,-5.3%,0.4%
O=C(c1ccc(Cl)cc1)C1CCCN(Cc2ccc3nonc3c2)C1 (stereo not drawn),10.4µM*,10.0%,0.0%,-28.6%,-0.4%,5.4%
CC(C)NC(=O)CSc1nc(N)c(NC(=O)c2ccco2)c(=O)[nH]1,0.0%,-7.9%,0.0%,-9.4%,10.0%,1.6%
COc1cc2c(cc1/C=C/C(=O)O)OC(C)C2 (stereo not drawn),3.0%,17.4%,0.4%,-8.4%,7.8%,-13.2%
O=C(Nc1ccc(F)cc1Cl)C1Cc2ccccc2N1C(=O)c1ccccc1 (stereo not drawn),/,-0.5%,/,/,/,-6.5%
COc1ccc(NC(=O)Cn2nc(Cc3cccnc3)c3ccccc3c2=O)cc1OC,100.6%,0.6%,0.7%,2.82µM*,-13.1%,?
N#C/C(=C\C1CC=CCC1)c1nc2ccccc2[nH]1 (stereo not drawn),/,-12.1%,-19.8%,-28.7%,8.28µM*,2.9%
SMILES,Pf growth 96h,Sm TGR inh,SARS PLpro yeast,AmpC no deterg,Pf growth 48h,AmpC inh detg
Cc1cn2c(=O)cc(COC(=O)c3cccc(NC(=O)COc4ccccc4Cl)c3)nc2s1,/,5.8%,/,/,/,10.0%
CCCN1CN(Cc2ccccc2)CNC1=S,?,0.9%,11.2µM*,-20.2%,16.0%,-3.9%
COc1ccc(CCNC(=O)C(=O)NCCC2CCCCN2S(=O)(=O)c2cccs2)cc1 (stereo not drawn),7.38µM*,-1.5%,-3.3%,-24.3%,?,-3.7%
Cc1ccccc1CSc1nc2ccccc2c(=O)n1C,?,-11.7%,4.1%,-44.4%,9.28µM*,-9.6%
O=C(NCc1ccco1)c1cccc(NS(=O)(=O)c2ccccc2F)c1,-0.9%,-3.5%,-8.3%,-19.1%,13.8%,3.7%
COC(=O)c1c(SC)nc2ccccc2c1OCc1ccc(C)cc1,/,16.9%,/,/,/,0.7%
CSc1ccc(CNC(=O)c2cc3c(=O)n(Cc4ccco4)ccc3nc2C)cc1,/,44.7µM*,/,/,/,3.6%
CCOC(=O)COc1ccc(CC)cc1C(=O)c1ccn2nc(-c3ccccc3)cc2n1,/,-8.8%,/,/,/,-3.3%
COc1ccc(NC(=O)CC2C(=O)N(c3ccc(OC)cc3)C(=O)N2C2CCCCC2)cc1 (stereo not drawn),/,56.2µM*,/,/,/,8.9%
COc1ccccc1NC(=O)Cn1cc(C(=O)C(=O)N2CCOCC2)c2ccccc21,7.2%,5.0%,3.0%,42.9%,-14.4%,-7.5%
O=C(CNc1cc(S(=O)(=O)N2CCCC2)ccc1OCC(F)(F)F)Nc1cccc(C(F)(F)F)c1,13.1µM*,-10.4%,-7.6%,-2.4%,?,-3.8%
Cc1cc(C)c2ccc(N)nc2c1O,196.0%,-13.2%,-4.8%,-28.2%,4.15µM*,-3.7%
Cc1ccc(-n2ccn(CC(=O)NCCc3ccccc3)c(=O)c2=O)cc1C,3.9%,-10.8%,-2.9%,-5.5%,48.0%,-6.0%
Cc1ccc(NC(=O)NCc2cccnc2)cc1,-5.7%,0.6%,0.4%,-11.5%,32.4%,5.0%
O=C(Oc1c(Br)cc([N+](=O)[O-])cc1Br)c1cccnc1,6.57µM*,-34.6%,-47.5%,-13.2%,-16.9%,-2.7%
O=C(CCn1nc(-c2ccc(Cl)cc2)ccc1=O)NCc1cccnc1,4.1%,-22.0%,1.9%,1.4%,1.17µM*,2.1%
COc1ccc(C(=O)NC2CCCc3c2cnn3-c2ccccc2F)o1 (stereo not drawn),-10.1%,-17.2%,2.5%,39.2%,?,0.9%
